# From PubChem BioAssay
# Hits are enriched below; roughly 2.1% of the tested compounds scored in any of these assays.
# KKLEB tox = cytotoxicity in KKLEB CF airway cells, primary screen, cytotoxicity control for CF NF-kB inhibitor project, cell-based, uHTS, fluorescence assay plates. KKLEB CF airway cells viability, ATPlite luminescence, overnight; hits give low values; cells stimulated with P. aeruginosa culture filtrate. activity change (cytotoxicity), % at 5 µM. hit rate 0.36% among 360,000. AID 602141, 2011;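 active = corrected activity change at or below -50% at 5 µM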
# EWS-Fli block = EWS/Fli-driven NR0B1 reporter inhibitors, primary screen, A673 cells, NR0B1 luciferase, luminescence, MLPCN library; viability-normalised; inhibition, % at 12.6 µM; hit rate 0.67% among 350,000; AID 651661, 2012;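 active = mean inhibition of at least 50% after viability correction, with every replicate also passing that limit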;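 also: firefly luciferase signal divided by Alamar Blue viability fluorescence both relative to DMSO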
# HIF-2a block = HIF-2a reporter inhibitors, primary screen, luminescence, 786-0 RCC cells; 786-0 RCC cells HIF-2a reporter, luciferase luminescence, overnight; hit rate 0.72% among 360,000; inhibition, % at 18.8 µM; AID 624352, 2012;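 active = inhibition of the luminescence signal of 40% or more relative to plate controls, in a single-dose primary screen at 18.75 µM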
# PAX8 reporter = inhibitors of PAX8-driven TPO luciferase reporter, primary screen, RMG-I cells, single concentration. SteadyGlo, 24 h. inhibition, % at 12.6 µM. hit rate 1.2% among 360,000. AID 652154, 2013;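 active = mean replicate inhibition at least 60% with every replicate also reaching 60%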;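 also: luciferase light reporting Pax8 driven TPO promoter activity; plate controls were median of neutral control wells for no effect and mitoxantrone controls for full effect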
# CF NFkB block = inhibitors of PAF-induced NF-kB signaling, primary screen, cell-based, GFP fluorescence, uHTS; KKLEB NF-kB-GFP reporter, GFP fluorescence overnight; hit rate 0.86% among 360,000; inhibition, % at 5 µM;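 active = at least 50% inhibition at 5 µM, scaled per plate between neutral and stimulator controls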;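 also: PAF is a Pseudomonas aeruginosa culture filtrate used as stimulus; plate controls were PAF-stimulated DMSO wells for no effect and unstimulated DMSO wells for full effect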
# * = called active by the depositor; / = not tested or not shown.
SMILES,KKLEB tox,EWS-Fli block,HIF-2a block,PAX8 reporter,CF NFkB block
CNC[C@@H]1Oc2c(NS(=O)(=O)c3ccc(C)cc3)cccc2C(=O)N([C@H](C)CO)C[C@@H]1C,/,3,/,-4,/
CN1C(=O)C(Cl)(Cl)C(=O)c2ccccc21,-12,/,8,/,53*
CC(C)CC#Cc1ccc([C@@H]2[C@H]3CN(C(=O)Nc4ccccc4)CCCCN3[C@H]2CO)cc1,/,4,/,74*,/
COc1cc(/C=C(/C(=O)O)c2ccc(-c3ccccc3)cc2)cc(OC)c1OC,-8,9,12,2,14
COc1ccc(S(=O)(=O)Nc2ccc3c(c2)C(=O)N([C@@H](C)CO)C[C@@H](C)[C@H](CN(C)C(=O)c2ccncc2)OCCCC[C@@H](C)O3)cc1,/,-4,/,19,/
CCNC(=O)C[C@H]1CC[C@@H]2[C@H](COc3ccc(NC(=O)Nc4ccc(C)cc4)cc3C(=O)N2C)O1,/,-34,/,-16,/
CCNC(=O)Nc1ccc2c(c1)C(=O)N(C)[C@@H]1CC[C@H](CC(=O)NCC3CC3)O[C@@H]1CO2,/,-5,/,17,/
Cc1ccc(-c2nc(-c3ccccn3)no2)cc1[N+](=O)[O-],-2,37,-68,-25,-18
C[C@H](CO)N1C[C@H](C)[C@H](CN(C)S(=O)(=O)c2cccs2)Oc2ccc(NC(=O)Nc3ccc(C(F)(F)F)cc3)cc2CC1=O,/,56*,/,15,/
CN1C(=O)c2cc(NC(=O)Nc3cccc(Cl)c3)ccc2OC[C@@H]2O[C@@H](CC(=O)NCCc3ccncc3)CC[C@H]21,/,-16,/,74*,/
CN(C)c1ccc(NC(=S)NCC2CCCO2)cc1 (stereo unspecified),4,-26,-81,65*,-2
CCOc1ccc(C(=O)Nc2cc(-c3nc4ccccc4[nH]3)ccc2C)cc1[N+](=O)[O-],-19,/,-29,/,10
O=C(C1CCCC1)N1CC2(C1)[C@@H](c1ccccc1)[C@@H](CO)N2CCC(F)(F)F,/,2,/,/,/
O=C(Nc1cccc(C2=NCCN2)c1)Nc1cccc(C2=NCCN2)c1,2,-10,-5,99*,-11
O=C(NC1CCCC1)C1CCC(CNS(=O)(=O)c2cccs2)CC1 (stereo unspecified),-5,/,-2,16,-2
COC(=O)C1=C(C)N(Cc2ccc(C(F)(F)F)cc2)C(=NCc2ccc(OC)cc2)NC1c1cccc(Cl)c1 (stereo unspecified),/,-14,/,15,/
COC(=O)C1=C(C)N(Cc2ccc(C(F)(F)F)cc2)C(=NCc2ccccc2)NC1c1cccc(F)c1 (stereo unspecified),/,26,/,101*,/
CCCC#Cc1ccc2c(c1)O[C@H](CN(C)Cc1ccccc1)[C@@H](C)CN([C@H](C)CO)S2(=O)=O,/,21,/,80*,/
COc1ccccc1N1CCN(c2nc3ccccc3nc2C(C#N)C(=O)OC(C)C)CC1 (stereo unspecified),-7,/,12,/,20
c1ccc(C2=NNC(=NCc3ccc4c(c3)OCO4)SC2)cc1,1,/,-110,/,14
O=C(NC1CCCCC1)C(c1cccs1)N(C(=O)Cc1c[nH]c2ccccc12)c1ccc(F)cc1 (stereo unspecified),14,/,6,97*,9
CC1(C(=O)NCc2ccccc2)Cc2c(-c3ccccc3)ccnc2O1 (stereo unspecified),-9,59*,2,25,-11
O=C(O)CCCCCN1C(=O)/C(=C\c2cn(-c3ccccc3)nc2-c2cccs2)SC1=S,-31,4,5,19,59*
COc1cccc(CNC(=O)C[C@H]2CC[C@@H](NC(=O)C3CCOCC3)[C@H](CO)O2)c1,/,2,/,5,/
CC1C/C(=N\NC(=O)c2ccc(NS(=O)(=O)c3ccc(Br)cc3)cc2)CC(C)(C)C1 (stereo unspecified),-16,9,2,86*,-8
SMILES,KKLEB tox,EWS-Fli block,HIF-2a block,PAX8 reporter,CF NFkB block
COc1ccc(N=C2S/C(=C\c3ccc(N4CCOCC4)o3)C(=O)N2CCc2c[nH]c3ccccc23)cc1,-16,/,92*,/,-9
COc1cc(/C=C/C(=O)N2CCN(C(=O)/C=C/c3cc(OC)c(OC)c(OC)c3)CC2)cc(OC)c1OC,-1,/,12,/,-13
COc1ccc(-c2cn(CC[C@H]3CC[C@@H](NC(=O)Cc4ccccn4)[C@@H](CO)O3)nn2)cc1,/,-5,/,88*,/
CO[C@@H]1CN(C)C(=O)c2ccc(NC(=O)C3CC3)cc2OC[C@@H](C)N(C(=O)c2ccccc2F)C[C@@H]1C,/,-2,/,/,/
CC(=NNC(=S)N1CCCCC1)c1cccc(C)n1,26,4,-110,4,-35
CCCC(=O)Nc1ccc2c(c1)C(=O)N(C)C[C@H](OC)[C@H](C)CN(CC1CCOCC1)[C@@H](C)CO2,/,-1,/,/,/
C[C@H](CO)N1C[C@H](C)[C@@H](CN(C)S(=O)(=O)c2ccc(Cl)cc2)OCCCC[C@H](C)Oc2ccc(NC(=O)CCC(F)(F)F)cc2C1=O,/,1,/,-1,/
CCCOc1ccc(/C=N/Nc2cc(N3CCOCC3)ncn2)c(O)c1,-42,15,18,54,54*
O=C(Cc1cccnc1)N1CC(=O)N2[C@H](CO)[C@@H](c3ccc(C#CC4CCCC4)cc3)[C@H]2C1,/,2,/,/,/
COc1ccccc1C(=O)NC(=S)Nc1cccnc1Cl,-11,57*,7,40,-19
CCN1C(=O)C(=O)c2cc(C)ccc21,-4,13,16,-16,-3
Nc1ncn([C@H]2C[C@H](O)[C@@H](CO)O2)c(=O)n1,4,20,-7,107*,-6
Cc1noc(C)c1S(=O)(=O)Nc1ccc2c(c1)C(=O)N([C@H](C)CO)C[C@@H](C)[C@H](CN(C)Cc1ccncc1)OCCCC[C@H](C)O2,/,0,/,-1,/
CC1(C)CC2CC(C)(CN2S(=O)(=O)c2ccc(C(=O)Nc3ccc(S(=O)(=O)N4CCOCC4)cc3)cc2)C1 (stereo unspecified),5,19,22,83*,3
Cc1ccc(NC(=O)Cc2noc3ccccc23)c(C)c1,1,/,-61,-13,-12
C[C@@H]1CCCCO[C@H](CN(C)Cc2ccc(Cl)c(Cl)c2)[C@@H](C)CN([C@H](C)CO)C(=O)c2cc(NC(=O)Nc3ccccc3)ccc2O1,/,4,/,9,/
COCCOC(=O)c1[nH]c2c(c1C)C(=O)CC(c1cccs1)C2 (stereo unspecified),2,61*,6,33,29
O=C1C(Cl)=C(NC(=O)c2ccccc2)C(=O)C(Cl)=C1NC(=O)c1ccccc1,7,30,72*,80*,52*
CC(C)CC#Cc1ccc2c(c1)O[C@H](CN(C)S(=O)(=O)c1cccc(F)c1)[C@H](C)CN([C@@H](C)CO)S2(=O)=O,/,44,/,/,/
C[C@@H](NC(=O)C[C@H]1CC[C@@H]2[C@@H](COc3ccc(NC(=O)C4CCOCC4)cc3C(=O)N2C)O1)c1ccccc1,/,-6,/,-40,/
COc1cccc(-c2ccc3c(c2)[C@@H]2[C@@H](CCN2C(=O)c2ccc4c(c2)OCO4)[C@H](CO)N3C)c1,/,4,/,18,/
CCCC#Cc1ccc2c(c1)O[C@@H](CN(C)CC1CCCC1)[C@H](C)CN([C@H](C)CO)S2(=O)=O,/,-1,/,28,/
COc1cccc(CN(CC(=O)NC2CCCC2)C(=O)CCC(=O)Nc2cc(C)on2)c1,6,/,11,/,-2
